Assay results taken from PubChem BioAssay (NCI).
This is part of a sample that, as a whole, favours compounds with a hit. Of some 83,000 tested, about 20% had one in any assay.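 Treatment: one concentration, 48 hours, 96-well format. Scoring: percent growth, with anything below 10 considered active.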 Calls of active or inactive are those of the source.

What was measured:
Test in all cases: NCI-60 one-dose screen, 48 h (100 = growth as untreated, 0 = no growth, -100 = all killed)
Conditions in all cases: 10 µM unless noted
SK-MEL-2 melanoma = tested on: SK-MEL-2 melanoma
EKVX NSCLC = tested on: EKVX NSCLC
SN12C renal = tested on: SN12C renal
UO-31 renal = tested on: UO-31 renal
TK-10 renal = tested on: TK-10 renal
ACHN renal = tested on: ACHN renal
CAKI-1 renal = tested on: CAKI-1 renal
A498 renal = tested on: A498 renal
CCRF-CEM leukemia = tested on: CCRF-CEM leukemia
MOLT-4 leukemia = tested on: MOLT-4 leukemia

Measured: growth

Cc1cc(N2CCN(CC(=O)Nc3ccc4c(ccn4C)c3)CC2)nc(N2CCCCCC2)n1
inactive: SK-MEL-2 melanoma 92.1% | EKVX NSCLC 86.2% | SN12C renal 98% | UO-31 renal 67.1% | TK-10 renal 87.2% | ACHN renal 88.4% | CAKI-1 renal 84.6% | A498 renal 46.3% | CCRF-CEM leukemia 35.3% | MOLT-4 leukemia 85.3%

CCOC(=O)c1cc2c(n1Cc1cc(OC)c(OC)c(OC)c1)-c1nc(N)sc1CCC2
inactive: SK-MEL-2 melanoma 32.6% | EKVX NSCLC 65.6% | SN12C renal 88.5% | UO-31 renal 57% | TK-10 renal 74.4% | ACHN renal 77.2% | CAKI-1 renal 55.9% | CCRF-CEM leukemia 41.1% | MOLT-4 leukemia 66.7%
active: A498 renal 7.34%

N#Cc1ccc(O)c(C2=NCC(c3cccc(Oc4ccccc4)c3)O2)c1 (stereo not given)
inactive: EKVX NSCLC 24% | SN12C renal 33.3% | ACHN renal 17.5% | A498 renal 50.9% | CCRF-CEM leukemia 14.4%
active: SK-MEL-2 melanoma 7.46% | UO-31 renal -6.42% | TK-10 renal 3.38% | CAKI-1 renal 6.87% | MOLT-4 leukemia -0.248%

CS(=O)(=O)Nc1cc(-c2ccc3ncnc(Nc4ccc5c(cnn5Cc5cccc(F)c5)c4)c3c2)cnc1Cl
inactive: UO-31 renal 15.7% | ACHN renal 18.4% | CCRF-CEM leukemia 12.7%
active: SK-MEL-2 melanoma -42% | EKVX NSCLC 4.57% | SN12C renal 3.84% | TK-10 renal -15.9% | CAKI-1 renal -27.9% | A498 renal -48.7% | MOLT-4 leukemia -10%

O=C(COc1ccc(-c2nc3cc(Cl)c(Cl)cc3[nH]2)cc1)N=Nc1c(O)[nH]c2ccc(Cl)cc12
inactive: SK-MEL-2 melanoma 90.2% | EKVX NSCLC 96.8% | SN12C renal 74.5% | UO-31 renal 94.4% | TK-10 renal 91.4% | ACHN renal 71.8% | CAKI-1 renal 76.3% | A498 renal 91.3% | CCRF-CEM leukemia 24.2% | MOLT-4 leukemia 47%

COC(=O)c1nc(-c2ccccc2)oc1S(=O)(=O)Cc1ccccc1
active: TK-10 renal 5.41% | ACHN renal -35% | CAKI-1 renal 8.14% | CCRF-CEM leukemia -6.08% | MOLT-4 leukemia -9.29%
inactive: SK-MEL-2 melanoma 80.2% | EKVX NSCLC 119% | SN12C renal 93.5% | UO-31 renal 72.9% | A498 renal 98.1%

N#CC1=C(N)Oc2c(ccc3ccccc23)C1c1ccccc1 (stereo not given)
inactive: SK-MEL-2 melanoma 43.1% | EKVX NSCLC 41.9% | SN12C renal 32.5% | UO-31 renal 39.3% | TK-10 renal 46.8% | ACHN renal 31.2% | CAKI-1 renal 18.1% | A498 renal 33.7% | MOLT-4 leukemia 14.6%
active: CCRF-CEM leukemia 9.24%

CN(C)CC1CCC(CN(C)C)C1=O (stereo not given)
inactive: SK-MEL-2 melanoma 96.8% | EKVX NSCLC 133% | SN12C renal 106% | UO-31 renal 85.4% | TK-10 renal 92.1% | ACHN renal 110% | CAKI-1 renal 108% | A498 renal 103% | CCRF-CEM leukemia 27.9% | MOLT-4 leukemia 64.4%

CSc1nc2ncc([N+](=O)[O-])c(=O)n2[nH]1
inactive: SK-MEL-2 melanoma 107% | EKVX NSCLC 100% | SN12C renal 108% | UO-31 renal 87.5% | TK-10 renal 97.8% | ACHN renal 103% | CAKI-1 renal 92.8% | A498 renal 88.3% | CCRF-CEM leukemia 99.6% | MOLT-4 leukemia 129%

COc1ccc(C(O)c2cc3c(N)c(C(=O)Nc4cccc(Br)c4)sc3nc2C)cc1 (stereo not given)
inactive: SK-MEL-2 melanoma 33.9% | EKVX NSCLC 46.2% | SN12C renal 12.1% | UO-31 renal 22.9% | TK-10 renal 62.9% | ACHN renal 19.8% | CAKI-1 renal 13.5% | CCRF-CEM leukemia 14.2% | MOLT-4 leukemia 15.8%
active: A498 renal -9.2%

Nc1c(C(=O)Nc2ccncc2)sc2nc3c(cc12)C(O)CCC3 (stereo not given)
inactive: SK-MEL-2 melanoma 97.4% | EKVX NSCLC 99.9% | SN12C renal 96.3% | UO-31 renal 81.8% | TK-10 renal 91% | ACHN renal 96.4% | CAKI-1 renal 99.6% | A498 renal 112% | CCRF-CEM leukemia 94.6% | MOLT-4 leukemia 98%

CNc1nnc2n(-c3ccccc3)c(=O)c3cnn(-c4ccccc4)c3n12
inactive: SK-MEL-2 melanoma 82% | EKVX NSCLC 90.4% | SN12C renal 104% | UO-31 renal 81.3% | TK-10 renal 79.9% | ACHN renal 88.8% | CAKI-1 renal 81% | A498 renal 71.7% | CCRF-CEM leukemia 85.8% | MOLT-4 leukemia 72.2%

CC(C)=CCC[C@](C)(O)[C@H]1CC[C@]2(C)[C@@H]1CC[C@@H]1[C@@]3(C)C/C(=C/c4ccco4)C(=O)C(C)(C)[C@@H]3CC[C@]12C
inactive: SK-MEL-2 melanoma 109% | EKVX NSCLC 101% | SN12C renal 97% | UO-31 renal 88.7% | TK-10 renal 103% | ACHN renal 102% | CAKI-1 renal 90.7% | A498 renal 86.3% | CCRF-CEM leukemia 101% | MOLT-4 leukemia 104%

O=C(CSc1nc2sc3c(c2c(=O)n1-c1ccccc1)CCCCC3)N/N=C/c1cccc([N+](=O)[O-])c1
inactive: SK-MEL-2 melanoma 90.2% | EKVX NSCLC 70.3% | SN12C renal 66.8% | UO-31 renal 75.7% | TK-10 renal 96.2% | ACHN renal 80.6% | CAKI-1 renal 60% | A498 renal 83.7% | CCRF-CEM leukemia 76.6% | MOLT-4 leukemia 70.5%

O=C(C[C@]1(O)C(=O)Nc2ccccc21)c1cccc(C(F)(F)F)c1
inactive: SK-MEL-2 melanoma 91.2% | EKVX NSCLC 99.5% | SN12C renal 80% | UO-31 renal 58.1% | TK-10 renal 138% | ACHN renal 88.2% | CAKI-1 renal 81.7% | A498 renal 99.8% | CCRF-CEM leukemia 97% | MOLT-4 leukemia 96%
